Data published in PubChem BioAssay AID1159580 (chemical genetic matrix, 2015).
Where “and” joins values, the source holds several entries; their conditions need not be identical. Equal values may be shown once. Screen size: about 5,500 compounds; about 2,000 (36%) were called active. About 18% were inconclusive and are not listed. Rule as the data show it: active = normalized growth mostly below about 0.91 (no sharp cut-off); inconclusive = no clear call, values can overlap the other calls; inactive = mostly above about 0.92. The list shows a part of the results.

Assay: chemical genetic growth profiling, strain panel (AID 1159580);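 also: tested at 20 µM; growth read once vehicle control cultures reached saturation at 30 °C; 1 = growth at the plate median or of vehicle wells; lower values mean less growth of the strain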
Settings: S. cerevisiae deletion strains, growth OD
[1] = locus YAL040C, strain CLN3, hits give low values
[2] = locus YCL061C, strain MRC1 (second series), hits give low values
[3] = locus YDR363W, strain ESC2, hits give low values
[4] = locus YER002W, strain NOP16, hits give low values
[5] = locus YGR078C, strain PAC10, hits give low values
[6] = locus YJR075W, strain HOC1, hits give low values
[7] = locus YMR307W, strain GAS1, hits give low values
[8] = locus YNL153C, strain GIM3, hits give low values
[9] = locus YNL175C, strain NOP13, hits give low values
[10] = locus YNL197C, strain WHI3, hits give low values
[11] = locus YNL224C, strain SQS1, hits give low values
[12] = locus YOR083W, strain WHI5 (second series), hits give low values
[13] = locus YPL055C, strain LGE1, hits give low values
[14] = locus YPL241C, strain CIN2, hits give low values
[15] = locus YNL322C, strain KRE1, hits give low values
[16] = locus YDR150W, strain NUM1, hits give low values

Measured: normalized growth

C#C[C@]1(O)CC[C@H]2[C@@H]3CCC4=Cc5oncc5CC4(C)[C@H]3CCC21C (some centres undefined)
inactive: [1] 0.943 | [2] 1 | [3] 1.02 | [4] 0.949 | [5] 0.948 | locus YGR229C, strain SMI1, hits give low values 1.02 | [6] 1 | locus YMR263W, strain SAP30, hits give low values 1 | [7] 0.988 | [8] 0.917 | [9] 0.917 | [10] 0.921 | [11] 0.934 | [12] 0.99 | [13] 1.02 | [14] 1

C[C@]12CCC(=O)C=C1CC[C@@H]1[C@@H]2[C@@H](O)C[C@@]2(C)[C@H]1CC[C@]2(O)C(=O)COC(=O)CCC(=O)O
inactive: [2] 1 | [3] 1 | [4] 0.982 | [5] 1.01 | [9] 1.01 | [10] 1.01 | [11] 0.994 | [15] 0.996 | [12] 0.972 | [14] 0.999
active: [1] 1.11 [resistant]

C[C@]12CCC(=O)C=C1CC[C@@H]1[C@@H]2[C@@H](O)C[C@@]2(C)[C@H]1CC[C@]2(O)C(=O)CO
inactive: locus YAL013W, strain DEP1, hits give low values 1 | [1] 0.989 | [2] 1 | [16] 0.993 | [3] 1.02 | [4] 0.986 | [7] 1.01 | [8] 1.01 | [9] 0.99 | [11] 0.995 | [15] 1 | [12] 1.01

C[C@]12CCC(=O)C=C1CCC1C2[C@@H](O)C[C@@]2(C)C1CC[C@]2(O)C(=O)COC(=O)CCC(=O)O (some centres undefined)
inactive: locus YAL021C, strain ccr4, hits give low values 1.02 | locus YAL026C, strain drs2, hits give low values 1.01 | locus YAL030W, strain snc1, hits give low values 1.01 | locus YBL061C, strain skt5, hits give low values 1.02 | locus YBR009C, strain hhf1, hits give low values 1 | locus YBR021W, strain FUR4, hits give low values 1.01 | locus YBR023C, strain chs3, hits give low values 1.02 | locus YBR171W, strain sec66, hits give low values 1.02 | locus YBR229C, strain ROT2, hits give low values 1.01 | locus YBR231C, strain swc5, hits give low values 1.02 | locus YBR279W, strain paf1, hits give low values 1 | locus YCL011C, strain gbp2, hits give low values 1.01 | locus YCL016C, strain dcc1, hits give low values 0.993 | locus YCL029C, strain bik1, hits give low values 0.999 | locus YCL061C, strain MRC1, hits give low values 1.02 | locus YCL069W, strain vba3, hits give low values 1.01 | locus YCR088W, strain abp1, hits give low values 1.01 | locus YDL005C, strain med2, hits give low values 1.02 | locus YDL035C, strain GPR1, hits give low values 1.01 | locus YDL040C, strain nat1, hits give low values 1.01 | locus YDL074C, strain BRE1, hits give low values 1.01 | locus YDL101C, strain DUN1, hits give low values 1 | locus YDL185W, strain tfp1, hits give low values 1 | locus YDL192W, strain arf1, hits give low values 1.01 | locus YDR001C, strain nth1, hits give low values 1.02 | locus YDR069C, strain doa4, hits give low values 1.02 | locus YDR101C, strain arx1, hits give low values 1.01 | locus YDR137W, strain rgp1, hits give low values 1.02 | [16] 1.01 | locus YDR159W, strain sac3, hits give low values 1.03 | locus YDR162C, strain NBP2, hits give low values 1.01 | locus YDR195W, strain ref2 0.997 | locus YDR297W, strain sur2, hits give low values 1.02 | locus YDR318W, strain mcm21, hits give low values 0.995 | locus YDR334W, strain swr1, hits give low values 1.01 | locus YDR335W, strain msn5, hits give low values 1.01 | locus YDR388W, hits give low values 1 | locus YDR392W, strain spt3, hits give low values 0.969 | locus YDR502C, strain sam2, hits give low values 0.999 | locus YEL003W, strain gim4, hits give low values 1.03 | locus YEL037C, strain rad23, hits give low values 1.01 | locus YEL061C, strain CIN8 (second series), hits give low values 1.03 | locus YEL061C, strain CIN8, hits give low values 1.01 | locus YER015W, strain faa2, hits give low values 0.998 | locus YER016W, strain bim1, hits give low values 1.01 | locus YER110C, hits give low values 1.01 | locus YER111C, strain swi4, hits give low values 1.02 | locus YER155C, strain BEM2 (second series), hits give low values 1.03 | locus YER155C, strain BEM2, hits give low values 0.997 | locus YER167W, strain BCK2, hits give low values 1.01 | locus YFR010W, strain ubp6, hits give low values 1.02 | locus YGL078C, strain dbp3, hits give low values 0.996 | locus YGL086W, strain mad1, hits give low values 0.999 | locus YGL167C, strain pmr1, hits give low values 1.03 | locus YGL173C, strain kem1, hits give low values 1.02 | locus YGL227W, strain vid30, hits give low values 1.01 | locus YGL240W, strain doc1, hits give low values 1.02 | locus YGL248W, strain PDE1, hits give low values 1 | locus YGL253W, strain hxk2, hits give low values 0.99 | [5] 1.01 | locus YGR135W, strain pre9, hits give low values 0.989 | locus YGR252W, strain gcn5, hits give low values 0.943 | locus YHR013C, strain ard1, hits give low values 1.02 | locus YHR027C, strain rpn1, hits give low values 1.02 | locus YHR030C, strain SLT2, hits give low values 1.01 and 0.974 | locus YHR079C, strain IRE1 (second series), hits give low values 1 | locus YHR079C, strain IRE1, hits give low values 0.976 | locus YHR094C, strain hxt1, hits give low values 0.993 | locus YHR129C, strain ARP1, hits give low values 1 | locus YHR142W, strain chs7, hits give low values 1.01 | locus YHR200W, strain rpn10, hits give low values 1.01 | locus YIL066C, strain RNR3, hits give low values 1.01 | locus YIL073C, strain SPO22, hits give low values 1.02 | locus YIL125W, strain kgd1, hits give low values 1 | locus YIR030C, strain dcg1, hits give low values 1 | locus YJL092W, strain hpr5, hits give low values 1.02 | locus YJL095W, strain BCK1 (second series), hits give low values 1.02 | locus YJL095W, strain BCK1, hits give low values 1.01 and 0.976 | locus YJL115W, strain asf1, hits give low values 1.02 | locus YJL129C, strain trk1, hits give low values 1.03 | locus YJL134W, strain LCB3, hits give low values 1.01 | locus YJL154C, strain vps35, hits give low values 1.02 | locus YJL164C, strain tpk1, hits give low values 1.02 | locus YJL166W, strain qcr8, hits give low values 1 | locus YJL168C, strain set2, hits give low values 0.996 | locus YJL187C, strain SWE1 (second series), hits give low values 1.01 | locus YJR043C, strain POL32, hits give low values 1.02 | locus YJR066W, strain TOR1, hits give low values 0.931 | [6] 1.02 | locus YKL009W, strain mrt4, hits give low values 1.02 | locus YKL068W, hits give low values 0.998 | locus YKL085W, strain MDH1 (second series), hits give low values 0.999 | locus YKL085W, strain MDH1, hits give low values 0.999 | locus YKL160W, strain elf1, hits give low values 1.01 | locus YKR001C, strain vps1, hits give low values 1.01 | locus YKR026C, strain gcn3, hits give low values 1.02 | locus YKR091W, strain srl3, hits give low values 1 | locus YLL001W, strain dnm1, hits give low values 1.01 | locus YLL026W, hits give low values 1.01 | locus YLL041C, strain sdh2, hits give low values 1.03 | locus YLR027C, strain aat2, hits give low values 1.01 | locus YLR039C, strain RIC1, hits give low values 1.02 | locus YLR058C, strain SHM2, hits give low values 0.989 | locus YLR102C, strain apc9, hits give low values 1 | locus YLR113W, strain HOG1, hits give low values 0.977 | locus YLR221C, strain rsa3, hits give low values 1.02 | locus YLR258W, strain gsy2, hits give low values 1.01 | locus YLR262C, strain YPT6 (second series), hits give low values 1.02 | locus YLR262C, strain YPT6, hits give low values 1.06 | locus YLR268W, strain sec22, hits give low values 0.992 | locus YLR320W, strain mms22, hits give low values 0.979 | locus YLR330W, strain CHS5, hits give low values 1.01 | locus YLR342W, strain FKS1 (second series), hits give low values 0.998 | locus YLR342W, strain FKS1, hits give low values 1.01 | locus YLR357W, strain rsc2, hits give low values 0.995 | locus YLR370C, strain arc18, hits give low values 1.01 | locus YLR371W, strain rom2, hits give low values 0.996 | locus YLR384C, strain iki3, hits give low values 1.02 | locus YLR418C, strain cdc73, hits give low values 0.988 | locus YML016C, strain PPZ1, hits give low values 1 | locus YML032C, strain rad52, hits give low values 0.994 | locus YML120C, strain ndi1, hits give low values 1.02 | locus YML124C, strain tub3, hits give low values 0.994 | locus YMR058W, strain fet3, hits give low values 1.02 | locus YMR078C, strain ctf18, hits give low values 1 | locus YMR125W, strain sto1, hits give low values 1.01 | locus YMR129W, hits give low values 1.02 | locus YMR205C, strain PFK2, hits give low values 1.03 | locus YMR223W, strain ubp8, hits give low values 0.992 | locus YMR231W, strain pep5, hits give low values 1.01 | [7] 1.04 | locus YNL067W, strain RPL9B, hits give low values 1.01 | locus YNL071W, strain lat1, hits give low values 1.01 | locus YNL183C, strain NPR1, hits give low values 0.951 | locus YNL209W, strain ssb2, hits give low values 1.01 | locus YNL233W, strain BNI4, hits give low values 1 | locus YNL248C, strain rpa49, hits give low values 1.04 | locus YNL250W, strain rad50, hits give low values 1 | locus YNL271C, strain bni1, hits give low values 1.01 | locus YNL298W, strain CLA4, hits give low values 1.01 | locus YNL307C, strain MCK1, hits give low values 1.01 | locus YNL322C, strain KRE1 (second series), hits give low values 1.02 | [15] 1.01 | locus YNR049C, strain mso1, hits give low values 1.02 | locus YNR052C, strain pop2, hits give low values 1 | locus YOL006C, strain TOP1, hits give low values 1.01 | locus YOL012C, strain htz1 0.91 | locus YOL147C, strain pex11, hits give low values 1 | locus YOR001W, strain rrp6, hits give low values 1.02 | locus YOR061W, strain CKA2, hits give low values 1.01 | locus YOR069W, strain VPS5, hits give low values 1.01 | locus YOR070C, strain gyp1, hits give low values 1 | locus YOR080W, strain dia2, hits give low values 1.01 | locus YOR083W, strain WHI5, hits give low values 0.983 | locus YOR106W, strain vam3, hits give low values 1.04 | locus YOR136W, strain idh2, hits give low values 1.01 | locus YOR144C, strain elg1, hits give low values 1 | locus YOR184W, strain ser1, hits give low values 1.01 | locus YOR231W, strain MKK1, hits give low values 0.997 | locus YOR265W, strain rbl2, hits give low values 1.01 | locus YOR270C, strain vph1, hits give low values 0.99 | locus YOR290C, strain snf2, hits give low values 0.988 | locus YOR316C, strain cot1, hits give low values 1.01 | locus YPL051W, strain arl3, hits give low values 1 | [13] 1.01 | locus YPL078C, strain atp4, hits give low values 1 | locus YPL106C, strain sse1, hits give low values 1 | locus YPL240C, strain hsp82, hits give low values 1 | [14] 1.01 | locus YPL256C, strain CLN2, hits give low values 0.98 | locus YPR119W, strain clb2, hits give low values 1.01 | locus YPR141C, strain kar3, hits give low values 1.01 | locus YPR163C, strain tif3, hits give low values 1.01 | locus YPR167C, strain met16, hits give low values 1.01 | strain wtn01, hits give low values 0.996
